# Screens as filed in PubChem.
# DT40 TDP1 no CPT – qHTS for Inhibitors of human tyrosyl-DNA phosphodiesterase 1 (TDP1): qHTS in cells in absence of CPT | AID 686978, 2013 | DT40 Tdp1-/- hTDP1 cells, no CPT, ATP luminescence, 48 h | Potency, µM (top dose mostly 46.2 µM), inactives show at the top dose activity change, negative = growth inhibition, usual class: inhibitors | 420,000 compounds, 15% hits; further: on the % scale 0 is the no-effect control and ±100 the full control effect; nearly all actives have a fitted effect of over 55% in size
#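 Compound effects on proliferation are scored in DT40 Tdp1-/-;hTDP1 cells in the absence of CPT. ATP levels (CellTiter-Glo luminescence) are recorded after a ≥48 hr, 37 °C incubation.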
# TDP1 cell CPT – growth inhibition of DT40 Tdp1-/-;hTDP1 cells with camptothecin (screen for TDP1 inhibitors); 420,000 compounds, 12% hits; Potency, µM (series often up to 46.2 µM), for the others: top-dose activity change, negative = growth inhibition, usual class: inhibitors; chicken DT40 Tdp1-/-;hTDP1 cells + 20 nM CPT, ATP luminescence, 48 h; further: on the % scale 0 is the no-effect control and ±100 the full control effect; nearly all actives have a fitted effect of over 55% in size
#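 Chicken DT40 Tdp1-/- cells stably complemented with human TDP1 were seeded at 400 cells/well in medium containing 20 nM camptothecin, exposed to pin-transferred compounds, and grown at 37 °C for at least 48 hr. Viability was read as ATP luminescence.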
# TDP1 block – TDP1 (human) enzyme inhibition | Potency, µM (top dose mostly 130 µM), for inactives: top-dose activity change, negative = inhibition, hits mostly inhibitors | Q9NUW8 | 350,000 compounds, 0.28% hits | recombinant TDP1, AlphaScreen DNA substrate cleavage; further: on the % scale 0 is the no-effect control and ±100 the full control effect; nearly all actives have a fitted effect of over 40% in size
#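 Tdp1 1 nM final; 15 min RT w/ cpd; substrate 15 nM, 5 min; beads 10 ug/ml, 10 min; AlphaScreen read. Neg ctrl: no enzyme.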
# ClpP mod – qHTS Assay for Activators of ClpP; purified B. subtilis ClpP, FRET peptide cleavage, 20 min; Potency, µM (highest dose often 57.5 µM), for inactives: at the highest dose activity change, negative = active; 340,000 compounds, 1.9% hits; active means well fitted falling curve with a large enough effect; inconclusive means small, poorly fitted or top-dose-only effect; inactive means no such curve, though single readings can be large or run the other way; further: the source files actives as falling curves though it sought activators and does not explain the sign; nearly all actives have a fitted effect of over 65% in size
# Target sequence (P80244 whole entry, looked up): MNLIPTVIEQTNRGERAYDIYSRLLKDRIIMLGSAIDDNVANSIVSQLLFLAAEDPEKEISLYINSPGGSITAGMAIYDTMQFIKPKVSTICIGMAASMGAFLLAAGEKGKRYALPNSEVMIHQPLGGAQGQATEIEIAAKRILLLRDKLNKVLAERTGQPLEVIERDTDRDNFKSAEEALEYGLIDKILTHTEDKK
#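 Buffer: 100 mM Tris/HCl pH8, 100 mM KCl, 0.05% low protease BSA, 2.5% glycerol, 0.01% Tween-20. ClpP 10 microg/mL final; 20 min RT; delta FRET normalized to ADEP and DMSO controls.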
# The depositor's hits bear a star; u = inconclusive; x = no result shown; [ ] = remark or other dose. Most compounds without a hit are left out; they make up all but 17% or so of the library. Unless noted, the call rests on the fitted dose curve; in most records, active means well fitted curve in the direction sought with a large enough effect; inconclusive means small, poorly fitted or top-dose-only effect, or another doubt; inactive means no such curve, though single readings can be large; an effect the other way counts as inactive or inconclusive. Potency means the concentration at half of the fitted maximal effect.
SMILES,DT40 TDP1 no CPT,TDP1 cell CPT,TDP1 block,ClpP mod
O=C(CN(C1CCCCC1)C1CCCCC1)N1CCc2ccccc2C1,16µM*,u,3%,-1%
CC(C)(C)c1ccc(C(=O)NCc2nnc(SCC(=O)NC3CCCCC3)o2)cc1,21µM*,8.2µM*,4%,1%
CCc1ccccc1N(C)C(=O)Cn1cnc2sc(C)c(S(=O)(=O)N3CCN(c4ncccn4)CC3)c2c1=O,u,u,0%,-6%
Cc1cc(OCC(=O)C(C)(C)C)c2c(-c3ccccc3)cc(=O)oc2c1,-30%,u,x,-6%
Cc1cc(C)cc(NC(=O)CSc2oc(-c3ccccc3)nc2S(=O)(=O)c2ccccc2)c1,23µM*,18µM*,3%,u
Nc1sc2c(c1C(=O)NCCc1ccccc1)CCC2,-26%,6%,0%,-3%
COCCCNC(=O)CC(NS(=O)(=O)c1ccc(OC)cc1)c1ccc(OC)cc1 (stereo not given),2%,-2%,3%,22µM*
Cc1cc(C)cc(N2C(=O)CC(c3ccccc3)CC2=O)c1,7%,-2%,1%,-1%
N#Cc1ccc(-c2nc3ccc(Br)cn3c2Cc2cccc(Cl)c2)cc1,21µM*,u,x,-16%
CCCCOc1cccc(C(=O)N(Cc2ccccc2)C2CCS(=O)(=O)C2)c1 (stereo not given),15µM*,13µM*,-10%,-1%
COc1ccc(-c2ccc(SCC(=O)c3ccc(F)cc3)nn2)cc1OC,u,u,2%,1%
O=C(CCN1C(=O)c2ccccc2S1(=O)=O)N1CCN(c2cccc(Cl)c2)CC1,16µM*,u,1%,x
CCOc1ccccc1NC(=O)Cn1nnc(C(=O)NCc2ccc3c(c2)OCO3)c1N,2.6µM*,4.1µM*,-17%,1%
O=C(NCc1cccc(F)c1)c1ccc(CN2CC(=O)N3CCCCC3C2=O)cc1 (stereo not given),-6%,-9%,6%,-4%
O=S(=O)(Nc1ccccc1)c1cccc2nsnc12,-5%,20%,x,x
Cc1cc2c(c(-c3nc4ccccc4s3)c1)OC(CNC(=O)CCc1cccnc1)C2 (stereo not given),0.13µM*,0.12µM*,x,x
CCOC(=O)C1CCCN(Cc2nc(N)nc(Nc3ccc(Cl)cc3)n2)C1 (stereo not given),16µM*,u,7%,-7%
Cn1cc(Cl)cc(C(=O)Nc2ccccc2)c1=O,-2%,1%,x,-24%
O=C1CCC[C@@H]2Cc3nc4ccc(O)cc4cc3[C@@H]3CCN1[C@H]23,4%,10%,x,-3%
CCOc1ccccc1CNS(=O)(=O)c1ccc(-c2cnc(C3CC3)o2)cc1,0.65µM*,0.82µM*,4%,4%
O=C(CSC1=NCCN1)Nc1ccccc1[N+](=O)[O-],21µM*,u,1%,x
O=C1CC(SCCO)C(=O)N1c1ccccc1 (stereo not given),-12%,-7%,4%,2%
CCN(CC)C(=O)C1CCCN(c2ncnc3c2c(-c2ccccc2)cn3-c2cccc(C)c2)C1 (stereo not given),u,15µM*,3%,u
COc1ccccc1CN(C)C[C@@H]1OCc2cnnn2CCCC(=O)N([C@@H](C)CO)C[C@H]1C,-9%,1%,x,2%
Cc1cccc(C(=O)N2CCc3cc(CNS(=O)(=O)c4cccs4)ccc32)c1,21µM*,23µM*,-3%,1%
SMILES,DT40 TDP1 no CPT,TDP1 cell CPT,TDP1 block,ClpP mod
CC(C)NC(=O)C1CCCN(S(=O)(=O)c2cccs2)C1 (stereo not given),-4%,9%,2%,-1%
Cc1ccc(C(=O)O)cc1NC(=O)CSc1ncnc2sc3c(c12)CCC3,-7%,u,3%,x
Cc1nc(CC(=O)Nc2cccc(C)c2C)cs1,-22%,-3%,2%,-1%
COc1ccc(OC)c(CCNC(=O)CCCn2c(=O)c3cccn3c3ccccc32)c1,21µM*,18µM*,0%,0%
Cc1ccc2nc(SCc3nc4cc(Cl)ccc4c(=O)[nH]3)[nH]c2c1,u,-9%,x,x
COc1ccc(OCCN2CCC(C(=O)NC(c3ccc(Cl)cc3)c3ncccc3C)CC2)cc1 (stereo not given),u,23µM*,x,-4%
COc1ccc(-c2ccc3c(N)c(C(=O)NCc4ccc(C)cc4)sc3n2)cc1,u,-23%,x,11µM*
CCN(CC)c1ccc(NC(=O)C2CC(=O)N(Cc3ccccc3)C2)cc1 (stereo not given),12µM*,u,3%,x
